The list is not random: actives were taken first. Their share in the collection is about 3.2%.
GLP1R ag: GLP-1 receptor (human) agonism. Potency, µM (top dose mostly 45.6 µM), for inactives: at the top dose activation, usual class: activators. actives 0.007% (n = 380,000). AID 624172. HEK293 GLP-1R CRE-luciferase, luminescence, 4-6 h; cells express a hypersensitive GLP-1R form. P43220; also: % of control where 0% means no effect
Target sequence (P43220 whole entry, looked up): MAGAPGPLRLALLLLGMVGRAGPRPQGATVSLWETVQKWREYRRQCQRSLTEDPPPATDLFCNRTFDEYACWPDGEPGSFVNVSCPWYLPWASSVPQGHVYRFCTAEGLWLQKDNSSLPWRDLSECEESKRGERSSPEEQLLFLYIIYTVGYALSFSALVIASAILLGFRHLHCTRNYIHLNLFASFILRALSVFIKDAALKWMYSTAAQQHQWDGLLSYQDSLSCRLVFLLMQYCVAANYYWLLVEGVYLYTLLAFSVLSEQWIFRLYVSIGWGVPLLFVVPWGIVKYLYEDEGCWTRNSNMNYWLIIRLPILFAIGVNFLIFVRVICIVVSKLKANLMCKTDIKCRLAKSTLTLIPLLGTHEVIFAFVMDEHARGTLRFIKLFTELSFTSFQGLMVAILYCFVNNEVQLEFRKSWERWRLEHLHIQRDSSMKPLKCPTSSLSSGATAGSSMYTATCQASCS
ClpP mod: qHTS Assay for Activators of ClpP. ATP-dependent Clp protease proteolytic subunit (Bacillus subtilis (strain 168)), P80244. purified B. subtilis ClpP, FRET peptide cleavage, 20 min. Potency, µM (series often up to 57.5 µM), for the others: top-dose activity change, negative = active. actives 1.9% (n = 340,000). AID 651965, 2013; active = well fitted falling curve with a large enough effect; inconclusive = small, poorly fitted or top-dose-only effect; inactive = no such curve, though single readings can be large or run the other way; also: the source files actives as falling curves though it sought activators and does not explain the sign; nearly all actives have a fitted effect of over 65% in size
Target sequence (P80244 whole entry, looked up): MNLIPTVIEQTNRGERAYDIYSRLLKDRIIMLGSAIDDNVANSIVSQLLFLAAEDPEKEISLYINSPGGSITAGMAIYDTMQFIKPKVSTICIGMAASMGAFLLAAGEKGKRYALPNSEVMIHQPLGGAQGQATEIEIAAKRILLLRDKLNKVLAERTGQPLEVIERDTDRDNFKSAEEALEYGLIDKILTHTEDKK
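ClpP 10 microg/mL final, pH 8 Tris/KCl buffer with BSA, glycerol, Tween-20; compound pinned in; FRET-FV substrate; RT 20 min; Ex320/Em430; ΔFRET vs ADEP 5.8 microM, DMSO, no enzyme.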
HEK293 tox: cytotoxicity counter-screen for GLP-1 receptor inverse agonists. actives 0.13% (n = 410,000). HEK293 cAMP-luciferase reporter cells, luminescence, 24 h. Potency, µM (doses to about 38.3 µM), inactives show at the highest dose activity change, negative = inhibition, most hits filed as inhibitors;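 also: loss of luciferase light is scored as toxicity; % is scaled to controls: 0 for no effect and ±100 for the full control effect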
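MLSMR compounds, 24 hr on cells at 37 deg C/5% CO2; luminescence after luciferase reagent (12 min RT). Inhibition counted as the undesired cytotoxic outcome.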
GLP1R inv ag: acts as inverse agonist at human GLP-1 receptor. P43220. HEK293 GLP-1R CRE-luciferase, luminescence, 24 h; GLP-1R form is constitutively active. Potency, µM (titrated, usually from 38.3 µM), for the others: at the top dose activity change, negative = inhibition, most hits filed as inhibitors. actives 1.6% (n = 410,000). AID 624417; also: % is scaled to controls: 0 for no effect and ±100 for the full control effect; nearly all actives have a fitted effect of over 55% in size
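Luminescence readout: a drop in cAMP-driven luciferase signal flags inverse agonism at a constitutively active GLP-1R stably expressed in HEK293. Compound exposure lasted 24 hr at 37 deg C, 5% CO2.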
Starred values were filed as active, the others as inactive; ? = inconclusive; / = not tested or not shown; [ ] = another dose, or the depositor's remark. Unless noted, calls follow the shape of the dose curve; as a rule, active = well fitted curve in the direction sought with a large enough effect; inconclusive = small, poorly fitted or top-dose-only effect, or another doubt; inactive = no such curve, though single readings can be large; an effect the other way counts as inactive or inconclusive. Potency is read from the fitted curve at half-maximal effect.

SMILES | GLP1R ag | ClpP mod | HEK293 tox | GLP1R inv ag
COc1ccc(CCC(C)N2CCC(CO)(Cc3ccccc3)CC2)cc1 (stereo not drawn) | 7% | / | 0% | 7.9µM*
COc1ccc(-c2nc3sc(CCNS(=O)(=O)c4ccccc4)c(C)n3n2)cc1 | / | -4% | 0% | -1%
CCOC(=O)N1CCN(C(=O)Nc2ccc3nccnc3c2)CC1 | -1% | -11% | 7% | 7%
CN(C)CCCNc1nc2sc3c(c2c(=O)n1CCc1ccccc1)CCCCC3 | 6% | -3% | ? | 3.2µM*
COC(=O)Nc1nnc(/C=C/c2ccc(OC)cc2)s1 | 5% | 22µM* | 29% | 16%
COC(=O)C1CCCCN1C(=O)c1ccc2oc(C(C)C)nc2c1 (stereo not drawn) | 4% | -1% | 4% | -9%
Cc1ccc(CNC(=O)Cn2c(=O)n(-c3ccc(C)cc3)c(=O)c3c2c2cc(C)ccc2n3C)cc1 | -1% | ? | -3% | 1%
Cc1cc(C)n(-c2ccc([N+](=O)[O-])cc2-c2nn[nH]n2)n1 | 6% | / | 18% | 6%
O=S(=O)(N1CCN(c2nc(-c3cccs3)nc3ccccc23)CC1)C(F)(F)F | / | 4% | / | /
CN1CCCC(CN2c3ccccc3Sc3ccccc32)C1 (stereo not drawn) | 7% | -4% | -20% | 10µM*
CCOC(=O)c1ccc(NC(=O)C(C)N(c2ccc(OCC)cc2)S(C)(=O)=O)cc1 (stereo not drawn) | -1% | 1% | -6% | ?
COc1cccc2c1Oc1ncccc1N(C(=O)Nc1ccc(F)c(Cl)c1)C2 | / | -9% | 1% | 8%
O=C(CSc1cccc[n+]1[O-])Nc1ccccc1C(F)(F)F | 9% | / | 1% | 31%
CN1CCN(C(=O)c2cc3c(ccc4ccccc43)oc2=O)CC1 | -8% | 13µM* | 25% | 2%
CCN(CC)S(=O)(=O)c1nnc(NC(=O)COc2ccc(C)cc2)s1 | / | -3% | 1% | 2%
Fc1ccc(-n2cc(-c3ccccc3)c3c(NCCc4ccccc4)ncnc32)cc1 | / | 32µM* | 3% | 7.9µM*
CS(=O)(=O)N1CCc2cc(C(=O)Nc3ccc(Cl)c(C(F)(F)F)c3)ccc21 | / | ? | ? | 10µM*
CC(=O)N(C(C)=O)c1nc(-c2ccccc2)cn1/N=C/c1ccccc1 | 1% | 32µM* | ? | 7.9µM*
CCCC1OC(c2cc3c(cc2Cl)OCO3)OCC1CC (stereo not drawn) | 5% | / | -17% | 11µM*
CCC1S/C(=N\S(=O)(=O)c2cccs2)N(C2CCCCC2)C1=O (stereo not drawn) | 17% | 28µM* | -1% | -26%
CNS(=O)(=O)c1cc(N(C)S(=O)(=O)c2ccc(C)cc2)c(C)cc1C | 3% | / | -3% | -28%
O=C(CSc1cccc2cccnc12)NCc1ccco1 | 3% | 25µM* | 7% | 0%
Cc1ccc(-c2nc(C)c(CCNC(=O)c3cccs3)s2)cc1 | 21% | 4% | 12% | ?
CC[N+](C)(C)c1ccc(/C=C/c2ccc3ccccc3n2)cc1 | / | -1% | / | /
Cc1ccc(/C=C/c2onc(C)c2S(=O)(=O)N2CCC(C(=O)N3CCN(c4cccc(C)c4)C(C)C3)CC2)cc1 (stereo not drawn) | -1% | -2% | -6% | 1%
SMILES | GLP1R ag | ClpP mod | HEK293 tox | GLP1R inv ag
O=C(Nc1cccc(F)c1)C1CCN(S(=O)(=O)c2ccc3[nH]c4c(c3c2)CCCCC4)CC1 | / | ? | -7% | ?
CC(C)(C)Sc1ccc2nc3c(n2c1)CCCC3 | ? | 16µM* | ? | 10µM*
S=C(NCCCc1cnc[nH]1)NCCCN(Cc1ccc(Cl)cc1)c1ccc(Br)cc1 | / | -4% | / | /
Clc1ccc(C(c2cccs2)N2CCNCC2)cc1 (stereo not drawn) | 13% | 0% | -12% | 4.5µM*
O=C(CCSCc1cnn(-c2ccccc2)c1-n1cccc1)NCc1ccc(Cl)cc1 | / | 0% | 1% | ?
COc1cc(C2Nc3ccccc3-c3cc(C)nn32)ccc1O (stereo not drawn) | / | 32µM* | -5% | -12%
COc1ccccc1Oc1c(NS(=O)(=O)c2ccc(C(C)(C)C)cc2)nc(-c2ncccn2)nc1OCCO | 0% | / | / | /
Cc1ccc(S(=O)(=O)/N=C2\C=C(Nc3ccc(O)cc3)C(=O)c3ccccc32)cc1 | -21% | 1% | 2.8µM* | 4.5µM*
CN1CCN(CCCN2c3ccccc3Sc3ccc(Cl)cc32)CC1 | 5% | -5% | ? | ?
COC(c1ccccc1)c1nnc(CCC(=O)N(C)CCCC2CCCC2)o1 (stereo not drawn) | 12% | 0% | -19% | 10µM*
COc1cc(-c2nc3ccccn3c2/N=C/c2ccccc2)ccc1O | -2% | 32µM* | 43% | 1%
COc1ccc(Br)cc1/C=C/C(=O)Nc1ccc(C)cc1 | 6% | 1% | -17% | 4.5µM*
CCCCOC(=O)c1cccc(NC(=O)/C=C/c2ccccc2Cl)c1 | / | -9% | -17% | ?
CCCN1CCN(C(c2cc3cc4c(cc3[nH]c2=O)OCO4)c2nnnn2C(C)(C)C)CC1 (stereo not drawn) | 2% | ? | -12% | 0%
O=C(Nc1ccc(Cl)cc1Cl)[C@@H]1CC=C[C@@H]2CCN(C3CCCCC3)C(=O)[C@@H]21 | / | 0% | / | /
O=C(Nc1c(C(=O)c2ccccc2)oc2ccccc12)c1ccc(F)cc1 | 1% | -10% | 5% | 8%
Cc1cc(C)nc(-n2nc(C)cc2NC(=O)CN2CCCC(C)C2)n1 (stereo not drawn) | 25% | 1% | -1% | -1%
N#Cc1ccccc1NC(=O)CN(Cc1ccccc1)Cc1ccccc1 | 10% | / | 28% | 7.1µM*
Cn1ccc2cc(S(=O)(=O)N3CCN(C(=O)Nc4ccc(F)cc4F)CC3)ccc21 | 5% | -1% | 0% | -16%
Fc1cccc2sc(Nc3nc4cc5c(cc4s3)OCCO5)nc12 | -12% | 288% | 88% | ?
O=C(NC(c1ccc(F)cc1)c1ccc2ccccc2n1)C1CCN(Cc2ccc3ccccc3n2)CC1 (stereo not drawn) | -2% | -3% | -16% | ?
COc1ccc2oc(C(=O)Nc3nc(-c4ccccn4)cs3)c(C)c2c1 | -8% | -29% | 12% | -16%
CN(C)C(=O)COc1ccccc1C(=O)OCC(=O)Nc1ccc(Oc2ccc(Br)cc2)cc1 | / | -5% | / | /
CC1(C)CC(NS(=O)(=O)c2ccc3ccccc3c2)CC(C)(C)N1 | 4% | / | 20% | 11µM*
CCC(=O)N1CCCc2cc(S(=O)(=O)N3CCC(C(=O)Nc4ccc(F)c(F)c4)CC3)ccc21 | / | 0% | -24% | 11µM*
CCC(CC)C(=O)Nc1ccc2nc(SCC(=O)N3CCCC3)sc2c1 | / | -4% | 6% | 6%
C=C1CCN([C@@H](Cc2ccccc2)C(=O)NCCCc2ccccc2)S(=O)(=O)c2ccccc21 | 1% | -8% | 9% | -6%
CN1CCN(C(=S)c2cn(Cc3ccc(F)cc3)c3ccccc23)CC1 | 10% | -1% | -7% | 10µM*

Bioassay records (PubChem BioAssay)
